According to PubChem BioAssay:
Values joined by “and” are separate entries in the source; they are usually repeats but may differ in a detail not shown here. Equal values may be shown once. Active and inactive are the calls of the source.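 Rule for the calls, unless noted: active = compounds whose cell count with miR-34 switched on is under 0.7 times the count with it off; inactive = the rest.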

How the values were obtained:
[1] = EMT-state selective cytotoxicity in co-culture – imaging, PC-3E GFP, TEM4-18 mCherry, primary screen (AID 1345086;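 active = compounds killing one labelled cell type while sparing the other, by normalised counts and ratio limits, not self-fluorescent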;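 for all read-outs here: cells exposed to compound for 72 h before imaging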;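 for red/green cell ratio (normalised): normalised mesenchymal count divided by normalised epithelial count so high means epithelial killing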); details: PC-3E GFP / TEM4-18 mCherry co-culture, imaging cell counts, at 1 µM; for red/green cell ratio (normalised): actives lie on both sides, counts scaled to control wells, 1 = unselective
[2] = viability loss with induced miR-34 in A549 – imaging, A549 dox-inducible miR-34, nuclei and caspase counts, primary screen (AID 1347080); details: A549 miR-34 inducible, Hoechst nuclei count, 48 h
[3] = compounds altering circadian rhythm period length – cell-based, LOPAC library, luminescence reporter (AID 2774; call rule not given here;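 note: values are relative to mean of DMSO wells on each plate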); details: circadian reporter cells, at 7 µM, actives lie on both sides
[4] = P. berghei load reduction in hepatocytes – cell-based, HepG2, luciferase luminescence, HepG2 viability, primary screen (AID 624349; in the data active = parasite load remaining mostly below about 12%, no sharp cut-off; inactive = mostly above about 10%;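 note: 100% = mean of DMSO negative control wells on the same plate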); details: P. berghei liver stage in HepG2, luciferase luminescence, concentration not given here; parasite load remaining: stronger effect = lower value; viability: measured here: HepG2 viability without parasites
[5] = tested on: Hepatitis C virus NS3 helicase; test: blockers of NS3h binding to ssDNA – biochemical, fluorescence polarization, LOPAC1280 library, primary screen (AID 687035; in the data active = inhibition above about 37%); details: Purified HCV NS3 helicase, Cy5-dT15 ssDNA binding fluorescence polarization; stronger effect = higher value; concentration not given here
[6] = compounds altering Cy5-DNA-NS3h complex signal – biochemical, LOPAC1280, artefact control for HCV NS3 helicase inhibitor project (AID 687037; call rule not given here); details: Cy5-DNA-NS3h complex fluorescence interference counterscreen
[7] = blockers of cellular phospholipid synthesis – cell-based, LOPAC library, screen 4, primary screen (AID 1347384; call rule not given here); details: animal cells, phospholipid biosynthesis inhibition screen; at 10 µM
[8] = MELAS cybrid and Rieske KO viability enhancers – cell-based, MELAS cybrids, Rieske KO mouse fibroblasts, CellTiter-Glo, primary screen (AID 1508586;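 active = mean z-score across replicates of 1.96 or higher in either the MELAS or the Rieske mutant cell line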;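 note: z relative to plate mean and SD of compound and empty wells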); details: low glucose
[9] = target: NAD(+) hydrolase SARM1 (Homo sapiens) (UniProt Q6SZW1); test: blocking NAD cleavage by SARM1 SAM-TIR – cell lysate, NAD-Glo luminescence (AID 1508614;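 active = compound whose remaining NAD level is above about 45 nM, limit read from the data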;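 note: higher remaining NAD means stronger inhibition of SARM1 NADase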); details: SAM-TIR HEK293T lysate NADase, at 1 µM, stronger effect = higher value
Chain of NAD(+) hydrolase SARM1 (Homo sapiens) (Q6SZW1 whole entry, looked up): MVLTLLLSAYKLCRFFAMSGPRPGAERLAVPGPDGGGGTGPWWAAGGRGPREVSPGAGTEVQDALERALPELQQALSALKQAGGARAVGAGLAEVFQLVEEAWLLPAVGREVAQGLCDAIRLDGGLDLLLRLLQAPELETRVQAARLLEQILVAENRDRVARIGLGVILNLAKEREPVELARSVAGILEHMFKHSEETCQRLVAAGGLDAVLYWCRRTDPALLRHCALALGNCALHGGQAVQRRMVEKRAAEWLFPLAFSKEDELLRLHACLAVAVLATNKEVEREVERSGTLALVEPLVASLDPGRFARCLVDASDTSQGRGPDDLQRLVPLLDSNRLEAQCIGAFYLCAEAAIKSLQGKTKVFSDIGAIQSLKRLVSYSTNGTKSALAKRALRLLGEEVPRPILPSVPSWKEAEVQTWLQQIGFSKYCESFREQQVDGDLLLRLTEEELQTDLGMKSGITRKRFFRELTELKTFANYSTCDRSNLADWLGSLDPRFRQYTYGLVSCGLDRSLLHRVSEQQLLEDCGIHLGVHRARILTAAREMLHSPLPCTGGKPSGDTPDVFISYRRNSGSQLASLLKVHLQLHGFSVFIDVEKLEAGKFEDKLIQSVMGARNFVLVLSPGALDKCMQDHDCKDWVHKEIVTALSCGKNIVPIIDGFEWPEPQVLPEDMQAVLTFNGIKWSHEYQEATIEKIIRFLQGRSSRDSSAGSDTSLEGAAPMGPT

[10] = galactose survival enhancers in mitochondrial complex I cybrids – cell-based, galactose medium, ATP luminescence, primary screen (AID 1645843;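 active = z-score of at least 1.8 in each of two replicates, scored against plate mean and spread of sample wells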;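 note: positive z means more ATP and so rescue of galactose-driven cybrid death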); details: complex I mutant cybrid cells, 72 h, stronger effect = higher value
[11] = target: Mitogen-activated protein kinase 7 (Homo sapiens) (UniProt Q13164); test: Gal4-ERK5 driven luciferase induction – cell-based, HTS, primary screen (AID 1508626;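 active = luciferase signal above three times the same-plate solvent-only control wells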;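 note: luciferase driven by Gal4-ERK5 fusion binding five Gal4 sites before minimal TATA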); details: HeLa Gal4-ERK5 transactivation, 18 h, at 5 µM, stronger effect = higher value
Chain of Mitogen-activated protein kinase 7 (Homo sapiens) (Q13164 whole entry, looked up, the tested form may be a part): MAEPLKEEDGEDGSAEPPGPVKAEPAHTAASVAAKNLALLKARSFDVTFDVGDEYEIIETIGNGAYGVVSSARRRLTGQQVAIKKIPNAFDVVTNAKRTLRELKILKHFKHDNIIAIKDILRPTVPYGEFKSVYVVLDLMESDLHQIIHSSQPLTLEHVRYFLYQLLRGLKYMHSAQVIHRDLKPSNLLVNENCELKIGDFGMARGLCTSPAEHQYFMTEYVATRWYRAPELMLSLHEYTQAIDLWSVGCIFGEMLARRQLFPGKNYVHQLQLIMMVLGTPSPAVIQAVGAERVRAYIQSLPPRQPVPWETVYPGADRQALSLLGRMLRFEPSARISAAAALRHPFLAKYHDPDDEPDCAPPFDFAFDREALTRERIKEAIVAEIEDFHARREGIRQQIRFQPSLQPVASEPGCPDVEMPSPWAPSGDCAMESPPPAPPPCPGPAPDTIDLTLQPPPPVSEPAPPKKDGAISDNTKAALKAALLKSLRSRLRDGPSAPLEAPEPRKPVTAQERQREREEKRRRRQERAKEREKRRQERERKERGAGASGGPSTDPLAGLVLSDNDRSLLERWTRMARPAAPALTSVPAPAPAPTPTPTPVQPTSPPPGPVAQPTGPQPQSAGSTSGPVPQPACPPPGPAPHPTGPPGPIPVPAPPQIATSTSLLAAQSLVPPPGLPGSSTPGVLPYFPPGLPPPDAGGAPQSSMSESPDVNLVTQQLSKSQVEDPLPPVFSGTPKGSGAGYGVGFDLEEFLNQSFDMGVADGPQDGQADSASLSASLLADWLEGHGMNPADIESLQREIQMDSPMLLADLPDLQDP

[12] = measured here: epithelial PC-3E GFP cell survival
[13] = measured here: mesenchymal TEM4-18 mCherry cell survival
[14] = stronger effect = lower value, cell number ratio, induced over uninduced
[15] = measured here: relative caspase fold change +Dox/-Dox
[16] = measured here: total cells with miR-34 induction, stronger effect = lower value
[17] = measured here: total cells without miR-34 induction
[18] = MELAS cybrid survival, CellTiter-Glo 48 h, stronger effect = higher value
[19] = Rieske KO mouse fibroblast survival, CellTiter-Glo 72 h

Compound	red/green cell ratio (normalised) [1]	normalised cell number [1, 12]	normalised cell number [1, 13]	fold change [2, 14]	fold change [2, 15]	cell count [2, 16]	cell count [2, 17]	period change [3]	parasite load remaining [4]	viability [4]	inhibition [5]	fluorescence ratio (interference) [6]	outcome [7]	z-score [8, 18]	z-score [8, 19]	remaining NAD [9]	z-score [10]	luciferase signal [11]
COc1c(O)cc2c(c1O)[C@H]1O[C@H](CO)[C@@H](O)[C@H](O)[C@@H]1OC2=O	0.9 (inactive)	1.23	1.11	0.894 (inactive)	0.886	8900	9950	–	–	–	–	–	–	–	–	–	–	–
N[C@H]1CONC1=O	0.88 (inactive)	1.18	1.03	1.03 (inactive) and 0.935 (inactive) and 0.898 (inactive)	1.58 and 1.14 and 0.652	10600 and 9010 and 9280	10300 and 9640	-0.055 h (inactive)	74% (inactive)	71%	0% (inactive)	1 (inactive)	inactive	-0.786 (inactive)	-1.27	10 nM (inactive)	-0.18 (inactive)	–
O=C(O)[C@H]1/C(=C/CO)O[C@@H]2CC(=O)N21	1.31 (inactive)	0.86	1.13	0.901 (inactive)	3.53	11900	13200	–	50.6% (inactive)	103%	–	–	–	-0.304 (inactive)	-1.19	10 nM (inactive)	–	76 AU (inactive)
CC(C)CC(N)=O	0.8 (inactive)	1.07	0.86	0.906 (inactive) and 0.908 (inactive)	0.955 and 0.851	8450 and 8440	9330 and 9300	–	–	–	–	–	–	-0.0903 (inactive)	-0.199	10 nM (inactive)	–	–
N=C(N)c1ccc(N=NNc2ccc(C(=N)N)cc2)cc1 (tested in a mixture with another compound)	0.86 (inactive)	1.06	0.91	0.828 (inactive) and 0.804 (inactive)	1.35 and 1.21	6360 and 8020	7680 and 9970	–	–	–	–	–	–	6.02 (active)	5.36	10 nM (inactive)	–	–
CCOC(=O)CC(=O)N1CCSC1COc1ccccc1OC (stereo not drawn)	1.03 (inactive)	0.9	0.93	0.901 (inactive) and 0.963 (inactive)	1.01 and 0.429	7560 and 7640	8380 and 7930	–	–	–	–	–	–	-0.272 (inactive)	-0.0679	10 nM (inactive)	–	–
CC[C@H]1OC(=O)[C@H](C)[C@@H](O[C@H]2C[C@@](C)(OC)[C@@H](O)[C@H](C)O2)[C@H](C)[C@@H](O[C@@H]2O[C@H](C)C[C@H](N(C)C)[C@H]2O)[C@](C)(O)C[C@@H](C)[C@@H]2N[C@@H](COCCOC)O[C@H]([C@H]2C)[C@]1(C)O	0.74 (inactive)	1.25	0.93	0.867 (inactive) and 0.854 (inactive)	0.963 and 2.6	8760 and 11500	10100 and 13500	–	193% (inactive) and 158% (inactive) and 59.8% (inactive)	113% and 86.5% and 194%	–	–	–	-1.14 (inactive)	-0.393	10 nM (inactive)	–	44 AU (inactive)
CN1C2CCCC1CC(NC(=O)c1nn(C)c3ccccc13)C2 (stereo not drawn)	0.96 (inactive)	0.99	0.95	0.966 (inactive) and 0.87 (inactive)	1.65 and 2.43	10200 and 8870	10600 and 10200	–	–	–	–	1 (inactive)	inactive	–	–	–	-0.44 (inactive) and 0.15 (inactive)	–
COc1cccc2c1C(=O)c1c(O)c3c(c(O)c1C2=O)C[C@@](O)(C(=O)CO)C[C@@H]3OC1C[C@H](N)[C@H](O)[C@H](C)O1 (stereo partly drawn)	2.27 (inactive)	0.17	0.39	0.907 (inactive)	1.04	1130	1250	–	18.8% (inactive)	53.1%	–	–	–	–	–	–	–	–
COc1cc([C@@H]2c3cc4c(cc3[C@H](O)C3COC(=O)[C@@H]32)OCO4)cc(OC)c1OC (stereo partly drawn)	1.07 (inactive)	0.17	0.18	0.98 (inactive)	1.04	1670	1710	0.2 h (inactive)	–	–	-3% (inactive)	1 (inactive)	inactive	–	–	–	-0.545 (inactive)	–
O=C(O)C1CCCNC1 (stereo not drawn)	0.84 (inactive)	1.28	1.08	0.976 (inactive) and 0.953 (inactive)	1.22 and 0.942	9840 and 8650	10100 and 9080	0.19 h (inactive)	89.7% (inactive)	95.9%	0% (inactive)	0.9 (inactive)	inactive	–	–	–	0.695 (inactive)	–
CC(=O)c1ccc(S(=O)(=O)NC(=O)NC2CCCCC2)cc1	0.86 (inactive)	0.99	0.85	1.04 (inactive) and 0.892 (inactive) and 0.85 (inactive)	2.43 and 1.31 and 5.06	10800 and 8720 and 11600	10400 and 9780 and 13600	-0.09 h (inactive)	38.7% (inactive) and 91.1% (inactive) and 69.3% (inactive)	49.8% and 90.7% and 105%	-2% (inactive)	1 (inactive)	inactive	0.0376 (inactive)	-0.115	10 nM (inactive)	0.71 (inactive)	44 AU (inactive)
